For one sequence, binding signal results are on record in article PMC7862700, “An all-to-all approach to the identification of sequence-specific readers for epigenetic DNA modifications on cytosine”.

Holding throughout (experiment): DAPPL (digital affinity profiling via proximity ligation, sequencing); 10 mM Tris-HCl pH 7.5, 50 mM NaCl, 1 mM DTT, 4% glycerol, room temperature, 30 min; GST-TFs on glutathione beads, 16-mer random dsDNA library, 0.1% formaldehyde crosslink after washing; high values mean tight binding
Experiment [1] addresses T1, FEV (Homo sapiens, UniProt Q99581 1-238).
T1 sequence: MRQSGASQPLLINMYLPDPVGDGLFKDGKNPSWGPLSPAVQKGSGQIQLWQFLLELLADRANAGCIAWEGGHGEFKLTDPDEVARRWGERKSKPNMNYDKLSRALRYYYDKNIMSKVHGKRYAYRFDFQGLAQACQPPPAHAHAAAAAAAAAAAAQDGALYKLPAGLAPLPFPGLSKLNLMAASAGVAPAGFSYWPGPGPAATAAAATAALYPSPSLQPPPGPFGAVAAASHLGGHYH
To be noted: protein: recombinant; tags: N-terminal GST; dsDNA, one strand shown. Put shortly: (§1)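 Pools were built from human transcription factors expressed in yeast as GST fusions, captured on glutathione beads and DNA-barcoded, along with a tag-only sample. Incubation with 200 nmole of a 16-mer random double-stranded DNA library lasted 30 min at room temperature in Tris/NaCl/DTT/glycerol buffer, and was followed by washing, 0.1% formaldehyde crosslinking, proximity ligation, PCR amplification and Illumina NextSeq500 sequencing. Binding signal is the quotient of each hexamer's read frequency for a factor and its frequency for the tag-only sample.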

In experiment [2] the target is ETV5 (Homo sapiens, UniProt P41161 1-510). To be noted: protein: recombinant; tags: N-terminal GST; dsDNA, one strand shown. An outline of the steps: as §1
Experiment [3] has as its target HSF1 (Homo sapiens, UniProt Q00613 1-529). The settings on record: protein: recombinant; tags: N-terminal GST; chain copies: 3; dsDNA, one strand shown. Put shortly: as §1
Experiment [4] has as its target T2, SPIC (Homo sapiens, UniProt Q8N5J4 1-248).
T2 sequence: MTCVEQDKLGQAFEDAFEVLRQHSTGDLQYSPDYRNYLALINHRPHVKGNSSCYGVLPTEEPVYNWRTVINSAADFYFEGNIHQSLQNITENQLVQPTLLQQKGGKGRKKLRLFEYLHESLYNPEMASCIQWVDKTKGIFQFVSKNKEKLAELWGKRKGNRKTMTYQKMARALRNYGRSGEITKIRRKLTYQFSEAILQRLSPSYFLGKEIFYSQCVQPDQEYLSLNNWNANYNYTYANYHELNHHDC
The settings on record: protein: recombinant; tags: N-terminal GST; dsDNA, one strand shown. An outline of the steps: as §1

The target of experiment [5] is ELF4 (Homo sapiens, UniProt Q99607 1-663). To be noted: protein: recombinant; tags: N-terminal GST; dsDNA, one strand shown. An outline of the steps:
as §1

In experiment [6] the target is T3, ELK4 (Homo sapiens, UniProt P28324-2 1-405).
T3 sequence: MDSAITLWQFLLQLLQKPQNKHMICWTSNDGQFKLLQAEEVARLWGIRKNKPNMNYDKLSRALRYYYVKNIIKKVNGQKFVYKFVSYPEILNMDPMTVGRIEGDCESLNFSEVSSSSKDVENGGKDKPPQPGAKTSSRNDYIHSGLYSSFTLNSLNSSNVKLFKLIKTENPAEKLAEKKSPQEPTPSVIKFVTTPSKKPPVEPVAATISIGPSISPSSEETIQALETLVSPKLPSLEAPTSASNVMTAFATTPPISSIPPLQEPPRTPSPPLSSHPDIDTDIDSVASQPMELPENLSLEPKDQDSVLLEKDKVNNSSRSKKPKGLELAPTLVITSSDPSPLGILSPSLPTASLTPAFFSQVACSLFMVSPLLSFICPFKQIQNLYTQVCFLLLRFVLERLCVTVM
The settings on record: protein: recombinant; tags: N-terminal GST; dsDNA, one strand shown. Put shortly:
as §1

Experiment [7] deals with T4, ETV2 (Homo sapiens, UniProt O00321 1-342).
T4 sequence: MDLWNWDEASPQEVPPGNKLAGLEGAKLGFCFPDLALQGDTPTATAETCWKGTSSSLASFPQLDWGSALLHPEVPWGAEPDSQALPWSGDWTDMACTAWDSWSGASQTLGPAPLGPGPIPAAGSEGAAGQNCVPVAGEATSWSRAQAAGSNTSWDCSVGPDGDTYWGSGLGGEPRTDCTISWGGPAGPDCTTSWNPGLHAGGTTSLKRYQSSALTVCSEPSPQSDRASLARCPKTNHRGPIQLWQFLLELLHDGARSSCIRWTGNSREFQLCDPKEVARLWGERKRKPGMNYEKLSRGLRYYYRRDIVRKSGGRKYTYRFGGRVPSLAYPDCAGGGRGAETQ
The settings on record: protein: recombinant; tags: N-terminal GST; dsDNA, one strand shown. Put shortly:
as §1

For experiment [8], the target named is T5, ELF3 (Homo sapiens, UniProt P78545 1-371).
T5 sequence: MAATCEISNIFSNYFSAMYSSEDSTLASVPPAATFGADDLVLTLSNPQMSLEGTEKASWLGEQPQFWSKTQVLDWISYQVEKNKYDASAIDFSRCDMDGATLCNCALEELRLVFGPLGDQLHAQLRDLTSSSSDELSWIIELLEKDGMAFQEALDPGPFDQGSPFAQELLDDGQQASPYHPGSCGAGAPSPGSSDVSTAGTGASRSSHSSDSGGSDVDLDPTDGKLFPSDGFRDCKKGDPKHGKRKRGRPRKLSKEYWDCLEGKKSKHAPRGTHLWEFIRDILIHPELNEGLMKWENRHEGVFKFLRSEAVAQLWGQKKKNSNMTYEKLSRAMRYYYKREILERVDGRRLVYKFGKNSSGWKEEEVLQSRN
To be noted: protein: recombinant; tags: N-terminal GST; dsDNA, one strand shown. Put shortly:
as §1

Experiment [9] has as its target CRX (Homo sapiens, UniProt O43186 1-299). To be noted: protein: recombinant; tags: N-terminal GST; dsDNA, one strand shown. An outline of the steps:
as §1

Experiment [10] addresses ETV1 (Homo sapiens, UniProt P50549 1-477). The settings on record: protein: recombinant; tags: N-terminal GST; dsDNA, one strand shown. An outline of the steps:
as §1

For experiment [11], the target named is T6, ERF (Homo sapiens, UniProt P50548 1-548).
T6 sequence: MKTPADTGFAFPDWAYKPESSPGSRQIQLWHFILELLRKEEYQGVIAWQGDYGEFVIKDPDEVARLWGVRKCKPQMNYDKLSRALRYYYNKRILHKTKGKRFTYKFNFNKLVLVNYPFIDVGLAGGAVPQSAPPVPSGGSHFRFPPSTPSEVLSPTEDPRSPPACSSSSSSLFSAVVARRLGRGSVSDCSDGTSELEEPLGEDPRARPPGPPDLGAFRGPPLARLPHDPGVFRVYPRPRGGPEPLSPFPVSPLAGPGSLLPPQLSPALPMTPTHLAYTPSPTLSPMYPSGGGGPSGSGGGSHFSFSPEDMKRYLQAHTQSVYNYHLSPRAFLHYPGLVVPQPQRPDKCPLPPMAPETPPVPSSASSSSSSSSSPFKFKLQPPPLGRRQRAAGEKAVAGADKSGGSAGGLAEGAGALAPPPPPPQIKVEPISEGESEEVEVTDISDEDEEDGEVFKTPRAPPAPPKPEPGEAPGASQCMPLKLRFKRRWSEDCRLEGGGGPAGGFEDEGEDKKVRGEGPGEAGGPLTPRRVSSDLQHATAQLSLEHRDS
To be noted: protein: recombinant; tags: N-terminal GST; dsDNA, one strand shown. An outline of the steps:
as §1

Experiment [12] deals with T7, ETV3L (Homo sapiens, UniProt Q6ZN32 1-361).
T7 sequence: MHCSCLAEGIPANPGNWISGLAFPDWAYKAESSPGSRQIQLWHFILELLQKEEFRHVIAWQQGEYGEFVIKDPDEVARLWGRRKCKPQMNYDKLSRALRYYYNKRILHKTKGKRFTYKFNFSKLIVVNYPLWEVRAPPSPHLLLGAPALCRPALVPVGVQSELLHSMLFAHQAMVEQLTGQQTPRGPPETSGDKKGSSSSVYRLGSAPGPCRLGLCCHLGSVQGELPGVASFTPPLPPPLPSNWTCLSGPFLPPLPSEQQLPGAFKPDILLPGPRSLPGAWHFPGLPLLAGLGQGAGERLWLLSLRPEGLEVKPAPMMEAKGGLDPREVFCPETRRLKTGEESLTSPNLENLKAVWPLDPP
The settings on record: protein: recombinant; tags: N-terminal GST; dsDNA, one strand shown. An outline of the steps:
as §1

Experiment [13] concerns the target T8, ETS2 (Homo sapiens, UniProt P15036 1-469).
T8 sequence: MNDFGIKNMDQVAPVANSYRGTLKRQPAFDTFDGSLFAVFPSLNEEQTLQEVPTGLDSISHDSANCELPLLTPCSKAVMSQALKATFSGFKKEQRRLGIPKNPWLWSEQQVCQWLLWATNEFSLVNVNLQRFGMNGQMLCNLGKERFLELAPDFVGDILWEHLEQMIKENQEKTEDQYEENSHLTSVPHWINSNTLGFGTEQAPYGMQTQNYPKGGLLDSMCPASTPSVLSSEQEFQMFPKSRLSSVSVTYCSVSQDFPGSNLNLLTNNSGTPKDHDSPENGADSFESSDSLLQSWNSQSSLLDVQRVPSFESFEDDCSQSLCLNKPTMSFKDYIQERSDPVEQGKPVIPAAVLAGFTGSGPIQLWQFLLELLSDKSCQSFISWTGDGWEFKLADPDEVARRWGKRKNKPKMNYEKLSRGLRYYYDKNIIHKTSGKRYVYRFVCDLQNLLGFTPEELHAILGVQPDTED
To be noted: protein: recombinant; tags: N-terminal GST; dsDNA, one strand shown. An outline of the steps: as §1

The target in experiment [14] is T9, SPDEF (Homo sapiens, UniProt O95238 1-335).
T9 sequence: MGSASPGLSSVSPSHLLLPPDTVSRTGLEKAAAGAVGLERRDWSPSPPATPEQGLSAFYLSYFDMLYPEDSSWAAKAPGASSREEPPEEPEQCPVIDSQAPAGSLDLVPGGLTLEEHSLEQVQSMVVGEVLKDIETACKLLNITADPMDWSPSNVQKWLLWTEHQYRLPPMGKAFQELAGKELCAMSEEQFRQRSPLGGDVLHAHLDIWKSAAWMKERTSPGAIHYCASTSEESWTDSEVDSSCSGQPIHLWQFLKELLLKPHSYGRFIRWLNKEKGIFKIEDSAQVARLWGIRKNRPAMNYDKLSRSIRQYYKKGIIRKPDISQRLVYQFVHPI
To be noted: protein: recombinant; tags: N-terminal GST; dsDNA, one strand shown. Put shortly:
as §1

The target in experiment [15] is T10, ETV7 (Homo sapiens, UniProt Q9Y603 1-341).
T10 sequence: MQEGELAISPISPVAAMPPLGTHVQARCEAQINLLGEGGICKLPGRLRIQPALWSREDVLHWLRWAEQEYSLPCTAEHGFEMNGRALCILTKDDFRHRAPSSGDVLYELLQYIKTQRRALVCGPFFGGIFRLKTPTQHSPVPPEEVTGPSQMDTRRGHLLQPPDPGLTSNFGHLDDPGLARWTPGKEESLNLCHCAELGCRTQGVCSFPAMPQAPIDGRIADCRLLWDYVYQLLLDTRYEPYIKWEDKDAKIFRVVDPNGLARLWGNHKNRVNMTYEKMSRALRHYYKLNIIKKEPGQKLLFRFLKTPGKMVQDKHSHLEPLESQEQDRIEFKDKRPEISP
To be noted: protein: recombinant; tags: N-terminal GST; dsDNA, one strand shown. An outline of the steps:
as §1

Experiment [16] deals with T11, ELF5 (Homo sapiens, UniProt Q9UKW6-2 1-255).
T11 sequence: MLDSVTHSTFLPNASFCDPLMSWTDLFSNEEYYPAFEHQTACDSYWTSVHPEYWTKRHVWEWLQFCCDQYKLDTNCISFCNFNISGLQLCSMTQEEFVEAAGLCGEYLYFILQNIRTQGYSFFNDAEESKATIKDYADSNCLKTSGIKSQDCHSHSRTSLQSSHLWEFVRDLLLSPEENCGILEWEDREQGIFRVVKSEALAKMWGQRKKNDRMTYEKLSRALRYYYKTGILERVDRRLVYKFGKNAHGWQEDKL
The settings on record: protein: recombinant; tags: N-terminal GST; dsDNA, one strand shown. An outline of the steps: as §1

Experiment [17] addresses T12, ETV3 (Homo sapiens, UniProt P41162-2 1-143).
T12 sequence: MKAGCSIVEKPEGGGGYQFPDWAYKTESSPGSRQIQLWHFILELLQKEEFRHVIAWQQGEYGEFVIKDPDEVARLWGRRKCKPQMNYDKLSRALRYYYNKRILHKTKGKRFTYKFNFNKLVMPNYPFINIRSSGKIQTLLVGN
To be noted: protein: recombinant; tags: N-terminal GST; dsDNA, one strand shown. An outline of the steps: as §1

Experiment [18] has as its target ETV6 (Homo sapiens, UniProt P41212 1-452). To be noted: protein: recombinant; tags: N-terminal GST; dsDNA, one strand shown. An outline of the steps:
as §1

Sequence of HSF1 (Q00613 whole entry): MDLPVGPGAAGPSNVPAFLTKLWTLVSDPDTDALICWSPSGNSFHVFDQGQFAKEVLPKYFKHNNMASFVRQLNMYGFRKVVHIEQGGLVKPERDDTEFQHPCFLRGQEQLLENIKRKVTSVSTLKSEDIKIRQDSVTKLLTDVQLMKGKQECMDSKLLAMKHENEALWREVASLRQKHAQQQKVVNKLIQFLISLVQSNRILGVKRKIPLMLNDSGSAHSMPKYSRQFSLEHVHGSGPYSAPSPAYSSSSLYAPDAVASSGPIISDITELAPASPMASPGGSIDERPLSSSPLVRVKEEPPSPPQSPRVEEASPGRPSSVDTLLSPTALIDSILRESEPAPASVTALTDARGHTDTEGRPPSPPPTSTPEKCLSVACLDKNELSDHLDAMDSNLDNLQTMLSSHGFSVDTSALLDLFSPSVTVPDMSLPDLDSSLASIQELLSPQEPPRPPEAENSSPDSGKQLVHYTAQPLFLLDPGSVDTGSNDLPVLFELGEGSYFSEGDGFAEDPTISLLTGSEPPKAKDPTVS
Sequence of ETV6 (P41212 whole entry): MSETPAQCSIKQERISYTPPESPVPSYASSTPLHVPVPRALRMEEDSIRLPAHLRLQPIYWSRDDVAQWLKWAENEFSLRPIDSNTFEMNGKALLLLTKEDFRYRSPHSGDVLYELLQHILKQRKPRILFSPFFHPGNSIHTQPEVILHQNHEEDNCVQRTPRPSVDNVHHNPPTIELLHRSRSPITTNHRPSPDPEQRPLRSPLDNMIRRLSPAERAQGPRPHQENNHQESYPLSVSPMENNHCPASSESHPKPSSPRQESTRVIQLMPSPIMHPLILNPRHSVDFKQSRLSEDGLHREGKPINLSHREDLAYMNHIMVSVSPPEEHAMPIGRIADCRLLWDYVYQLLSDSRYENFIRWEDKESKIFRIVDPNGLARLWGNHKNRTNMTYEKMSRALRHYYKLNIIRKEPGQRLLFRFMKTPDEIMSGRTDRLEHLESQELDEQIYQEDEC
Sequence of CRX (O43186 whole entry): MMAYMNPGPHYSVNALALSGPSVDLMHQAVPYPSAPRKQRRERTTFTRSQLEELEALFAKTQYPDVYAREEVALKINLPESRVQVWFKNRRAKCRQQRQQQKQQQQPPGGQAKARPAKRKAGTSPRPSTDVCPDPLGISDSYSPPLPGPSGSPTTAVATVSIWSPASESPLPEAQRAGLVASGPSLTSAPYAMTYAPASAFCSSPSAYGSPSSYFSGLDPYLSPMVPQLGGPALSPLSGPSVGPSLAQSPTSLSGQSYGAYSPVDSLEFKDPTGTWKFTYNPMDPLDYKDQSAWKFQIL
Sequence of ELF4 (Q99607 whole entry): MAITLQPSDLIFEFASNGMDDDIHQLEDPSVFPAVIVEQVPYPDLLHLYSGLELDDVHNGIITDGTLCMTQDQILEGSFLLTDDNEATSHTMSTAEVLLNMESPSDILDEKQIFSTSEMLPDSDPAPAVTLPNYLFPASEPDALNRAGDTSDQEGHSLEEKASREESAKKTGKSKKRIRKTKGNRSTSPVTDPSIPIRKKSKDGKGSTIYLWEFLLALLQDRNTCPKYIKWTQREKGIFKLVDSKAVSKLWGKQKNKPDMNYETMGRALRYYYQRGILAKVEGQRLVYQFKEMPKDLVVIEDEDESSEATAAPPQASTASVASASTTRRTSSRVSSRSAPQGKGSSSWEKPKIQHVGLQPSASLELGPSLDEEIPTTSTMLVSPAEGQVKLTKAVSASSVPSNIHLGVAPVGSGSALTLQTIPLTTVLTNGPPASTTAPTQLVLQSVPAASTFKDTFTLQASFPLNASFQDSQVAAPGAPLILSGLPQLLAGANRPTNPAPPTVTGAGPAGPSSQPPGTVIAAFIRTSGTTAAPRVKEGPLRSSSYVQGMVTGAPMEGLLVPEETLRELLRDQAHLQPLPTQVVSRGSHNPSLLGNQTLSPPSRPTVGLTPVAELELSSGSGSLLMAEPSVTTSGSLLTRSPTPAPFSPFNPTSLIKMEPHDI
Sequence of ETV1 (P50549 whole entry): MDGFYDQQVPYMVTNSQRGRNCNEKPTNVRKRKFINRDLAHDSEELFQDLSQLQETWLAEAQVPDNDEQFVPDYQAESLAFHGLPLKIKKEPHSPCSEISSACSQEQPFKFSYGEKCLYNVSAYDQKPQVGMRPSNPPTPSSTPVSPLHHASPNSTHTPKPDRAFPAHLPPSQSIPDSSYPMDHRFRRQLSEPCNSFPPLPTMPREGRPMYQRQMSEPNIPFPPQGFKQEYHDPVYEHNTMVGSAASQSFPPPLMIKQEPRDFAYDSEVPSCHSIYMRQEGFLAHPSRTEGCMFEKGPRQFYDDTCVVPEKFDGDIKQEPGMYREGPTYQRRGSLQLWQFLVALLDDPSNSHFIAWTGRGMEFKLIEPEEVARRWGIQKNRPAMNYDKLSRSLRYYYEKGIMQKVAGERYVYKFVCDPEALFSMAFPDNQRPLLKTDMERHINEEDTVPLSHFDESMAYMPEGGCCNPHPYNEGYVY
Sequence of ETV5 (P41161 whole entry): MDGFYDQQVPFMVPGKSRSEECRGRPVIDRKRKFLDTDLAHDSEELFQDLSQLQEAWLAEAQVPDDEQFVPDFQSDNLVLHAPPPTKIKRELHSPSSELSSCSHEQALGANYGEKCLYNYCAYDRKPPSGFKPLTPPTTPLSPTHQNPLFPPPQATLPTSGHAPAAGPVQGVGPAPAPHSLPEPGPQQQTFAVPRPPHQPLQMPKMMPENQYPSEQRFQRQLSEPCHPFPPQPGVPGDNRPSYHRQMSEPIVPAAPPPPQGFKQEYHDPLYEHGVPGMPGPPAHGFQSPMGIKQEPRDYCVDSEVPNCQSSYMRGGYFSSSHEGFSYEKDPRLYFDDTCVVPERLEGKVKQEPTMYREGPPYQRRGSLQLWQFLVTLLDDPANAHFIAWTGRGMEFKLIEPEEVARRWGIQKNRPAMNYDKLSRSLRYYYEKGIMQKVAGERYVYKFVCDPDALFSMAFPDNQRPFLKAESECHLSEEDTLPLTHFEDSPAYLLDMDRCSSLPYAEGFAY

Take GCTAAA: the binding signal in [1] is 1.05 fold enrichment (6-mer frequency, TF over GST control); in experiment [2], 1.15 fold enrichment (6-mer frequency, TF over GST control); in experiment [3], 1.17 fold enrichment (6-mer frequency, TF over GST control); in experiment [4], 1.09 fold enrichment (6-mer frequency, TF over GST control); in experiment [5] it was 1.06 fold enrichment (6-mer frequency, TF over GST control); in experiment [6], 1.11 fold enrichment (6-mer frequency, TF over GST control). Also, the binding signal is 1.12 fold enrichment (6-mer frequency, TF over GST control) in experiment [7]; 1.07 fold enrichment (6-mer frequency, TF over GST control) in [8]; 1.4 fold enrichment (6-mer frequency, TF over GST control) in experiment [9]; 1.26 fold enrichment (6-mer frequency, TF over GST control) in [10]; 1.19 fold enrichment (6-mer frequency, TF over GST control) in experiment [11]; 1.15 fold enrichment (6-mer frequency, TF over GST control) in experiment [12]. Moreover, the binding signal was 1.13 fold enrichment (6-mer frequency, TF over GST control) in [13]; 1.08 fold enrichment (6-mer frequency, TF over GST control) in experiment [14]; 1.08 fold enrichment (6-mer frequency, TF over GST control) in experiment [15]; 1.04 fold enrichment (6-mer frequency, TF over GST control) in [16]; 1.13 fold enrichment (6-mer frequency, TF over GST control) in experiment [17]; 1.08 fold enrichment (6-mer frequency, TF over GST control) in experiment [18].
